Source: PubChem (National Center for Advancing Translational Sciences (NCATS))
DRD3 antagonist: antagonists of human D3 dopamine receptor. P35462. D3R cells, DiscoveRx beta-arrestin luminescence, antagonist mode; hits give low values. max response, negative = inhibition, %. 360,000 tested, 2.5% active. AID 652054; in the data active means max response below about -50%; inconclusive means no clear call, values can overlap the other calls
Target sequence (P35462 whole entry, looked up): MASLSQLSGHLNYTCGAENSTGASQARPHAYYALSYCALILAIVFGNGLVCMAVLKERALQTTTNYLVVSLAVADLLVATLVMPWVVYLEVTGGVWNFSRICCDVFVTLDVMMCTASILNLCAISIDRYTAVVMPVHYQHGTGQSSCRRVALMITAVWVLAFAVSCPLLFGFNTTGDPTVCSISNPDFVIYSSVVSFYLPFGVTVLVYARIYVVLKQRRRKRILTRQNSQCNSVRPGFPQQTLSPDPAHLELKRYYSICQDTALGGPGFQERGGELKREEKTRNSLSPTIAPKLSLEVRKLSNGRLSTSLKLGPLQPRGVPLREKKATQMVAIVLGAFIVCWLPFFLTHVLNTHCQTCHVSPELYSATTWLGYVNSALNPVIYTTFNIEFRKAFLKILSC
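Cells expressing the human receptor were seeded at 1500 cells/well, incubated overnight at 37 degrees C in 5% CO2, then exposed to library compounds with dopamine controls for 90 minutes at 37 degrees C before luminescent detection.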
D1 antagonist: antagonists of human D1 dopamine receptor; P21728; HEK293 TREx D1 cells, calcium flux, dopamine EC80; hits give low values; activity change, negative = inhibition, % at 10 µM; 360,000 tested, 3.2% active; in the data active means activity change below about -30%
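Tetracycline-induced HEK293 Trex D1 cells, force-coupled to calcium, dye-loaded; compounds added and read 180 s, then EC80 dopamine added and calcium flux tracked kinetically another 180 s.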
DRD3 agonist: activates the human D3 dopamine receptor; P35462; D3R DiscoveRx beta-arrestin cells, luminescence, 90 min; max activation, %; 410,000 tested, 0.58% active; AID 652048; in the data active means max activation above about 30%
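Agonist-mode cell screen: cells plated at 1500/well and incubated overnight at 37 °C, then exposed to library compounds for 90 min at 37 °C. Detection reagent was added for 30–60 min at room temperature, and luminescence was read.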
D1 potentiator: potentiators of human D1 dopamine receptor | HEK293 TREx D1 cells, calcium flux, dopamine EC20 potentiation | P21728 | AID 504651 | 360,000 tested, 0.036% active | potentiation, % at 10 µM; in the data active means potentiation above about 30%
D1 ag: agonists of human D1 dopamine receptor; P21728; HEK293 T-REx D1 cells, calcium flux, agonist mode; activation, % at 2 µM; 360,000 tested, 1% active; in the data active means activation above about 30%
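Agonism was scored from calcium flux recorded over 180 s (1 read/s) after pintool compound addition, following a 10-cycle baseline. Cells were inducible force-coupled HEK293 TREx D1, plated overnight at 30 C and loaded with no-wash calcium dye.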
Numbers stand for hits; i = inactive; ? = inconclusive; nt = no result given; ! = a repeat was not active. Rows were chosen to be rich in hits. Some 6.1% of all compounds tested hit in one or more screens of this group.

SMILES	DRD3 antagonist	D1 antagonist	DRD3 agonist	D1 potentiator	D1 ag
CNC(=S)N(Cc1ccc(OC)cc1)C1CC(=O)N(c2ccc(OC)cc2)C1=O (centres undefined)	?	-36.3	i	i	i
Cc1ccc(S(=O)(=O)N2[C@@H](c3ccccc3F)C(C(=O)O)=CC[C@H]2c2ccc(Cl)c(Cl)c2)cc1	i	i	i	i	58.4
COc1ccc(NC(=O)Nc2ccc(O)c3ccccc23)cc1	i	nt	33	nt	nt
CCCn1c(NC(=O)CCS(=O)(=O)c2ccc(C)cc2)nc2ccccc21	i	i	i	i	i
CO[C@@H]1[C@@H](O[C@@H]2O[C@H](C)[C@@H](O[C@H]3C[C@@](C)(O)[C@@H](OC(=O)CC(C)C)[C@H](C)O3)[C@H](N(C)C)[C@H]2O)[C@@H](CC=O)C[C@@H](C)[C@@H](O)/C=C/C=C/C[C@@H](C)OC(=O)C[C@H]1O	nt	nt	i	nt	nt
CC(=O)Nc1ccc(NC2=C(Cl)C(=O)c3ccccc3C2=O)cc1	-101.5	-58.1	i	i	i
O=S1(=O)CC(N2CCC(Cc3ccccc3)CC2)CN1C1CCCCC1 (centres undefined)	-78.0	nt	i	nt	nt
O=C(NCCN1CCN(c2cccc(Cl)c2)CC1)C1CCCN(S(=O)(=O)c2cnc[nH]2)C1 (centres undefined)	-85.7	i	i	nt	i
O=C(/C=C/c1ccc(F)cc1)Nc1nc2ccccc2[nH]1	nt	-31	nt	i	i
Cc1cc(NC(=O)CCC(=O)N(CCC(C)C)C(C(=O)NCC2CCCO2)c2ccccc2C)no1 (centres undefined)	i	i	40.7	i	i
Cc1cccc(NC(=O)c2nc[nH]c2C(=O)N[C@@H](CC(C)C)C(=O)OCc2ccccc2)c1	i	i	i	i	i
COc1ccccc1NC(=O)COC(=O)/C=C/c1ccccc1[N+](=O)[O-]	i	i	i	i	i
Cc1cc2c(cc1S(=O)(=O)CCC(=O)N(C)Cc1ccccc1)OCC(=O)N2	i	i	i	i	i
COc1ccc(-c2cn3c(n2)sc2cc(C(=O)NCCCc4ccccc4)ccc23)cc1	nt	i	i	i	i
COc1ccc(-c2noc(N3CCN(c4cccc(C)c4C)CC3)n2)cc1OC	nt	i	i	i	i
CN(C)c1ccc(C=C(c2nnnn2-c2ccccc2)c2nnnn2-c2ccccc2)cc1	i	i	i	i	61.4
Cc1cccn2cc(CCNS(=O)(=O)c3cccc([N+](=O)[O-])c3)nc12	i	i	i	i	i
Brc1ccccc1OCCCN1CCOCC1	-50.6	i	i	i	i
Cn1ccnc1SCC(=O)Nc1cccc(S(=O)(=O)N2CCCCCC2)c1	i	i	i	i	31.2
O=C(NCCN1CCC(n2c(=O)[nH]c3ccccc32)CC1)c1ccc(F)c(C(F)(F)F)c1	-84	nt	i	nt	nt
CC(=O)Oc1ccc2c(c1)Oc1cc(OC(C)=O)ccc1C21OC(=O)c2ccccc21	i	i	i	i	834
O=C(NC(c1ccc(F)cc1)c1ccc2ccccc2n1)C1CCN(Cc2ccc3ccccc3n2)CC1 (centres undefined)	-53.0	nt	i	nt	nt
CCN(CC)CCNC(=O)CCc1c(C)nc2c(c(C)nn2-c2ccc(C)cc2)c1C	-50	i	i	i	i
CCN(Cc1nc(-c2cccc(C)c2)no1)C(=O)c1ccc2c(c1)OCO2	i	i	i	nt	35
C(=C\c1ccccc1)/CN1CCN(C(c2nnnn2C2CCCC2)C2CC2)CC1 (centres undefined)	?	nt	i	nt	nt
SMILES	DRD3 antagonist	D1 antagonist	DRD3 agonist	D1 potentiator	D1 ag
Cc1cc(C)c(OCC(=O)Nc2ccc(NC(=O)c3ccco3)cc2)c([N+](=O)[O-])c1	i	i	i	i	i
COc1ccc(OC)c(CCNC(=O)c2cc3c(=O)n(C)c4ccccc4c3n2C)c1	nt	i	i	i	i
CS(=O)(=O)N(CC(=O)NCc1ccccc1)C1CCCCC1	i	-61	i	i	i
Cc1cccc(C)c1NC(=O)C(c1ccccc1OC(F)(F)F)N1CCN(C/C=C/c2ccccc2)CC1 (centres undefined)	-63	nt	i	nt	nt
Cc1ccc(S(=O)(=O)Nc2ccc(C(=O)N3CCCC3)cc2)cc1	i	i	i	i	i
Fc1ccccc1C1c2cccn2CCN1C(=S)Nc1ccc(Br)cc1 (centres undefined)	-64	i	i	i	i
O=C(NC(=S)Nc1nc(-c2ccccc2)cs1)c1cccnc1	i	i	i	i	i
Cc1ccc(C(=O)c2oc3ccccc3c2NC(=O)c2nc(S(C)(=O)=O)ncc2Cl)cc1F	nt	i	i	i	i
CCC1=C(c2ccc(C)cc2)S(=O)(=O)N=C1N1CCC(C(=O)NCCc2ccc(Cl)cc2)CC1	nt	i	i	i	i
COc1ccccc1N(C(=O)c1ccncc1)c1nc(-c2ccc([N+](=O)[O-])cc2)cs1	i	-38	i	i	i
O=C(NCCCN1CCOCC1)c1ccccc1N1C(=O)[C@@H]2Cc3c([nH]c4ccccc34)C(c3ccc(F)cc3)N2C1=O (some centres undefined)	i	i	32.9	i	i
COc1ccc(CNC(=O)CC2Sc3ccccc3NC2=O)cc1 (centres undefined)	i	i	i	i	i
CC(=O)c1cc(CN2CCCCC2)cc(OC(C)C)c1	i	-44.6	i	i	i
CC(=O)c1ccc(N2CCN(C(=O)Nc3ccc(C)cc3)CC2)cc1	i	-40!	i	i	i
CC(C)(C)S(=O)N1Cc2cc(C(=O)NCc3ccc4c(c3)OCO4)nc(-c3cccc(-c4cc5ccccc5o4)c3)c2[C@@H]1CCO (some centres undefined)	i	nt	i	nt	nt
COc1ccc(CN2C(=O)c3ccccc3C2(C)c2nc3ccccc3[nH]2)cc1 (centres undefined)	i	nt	i	nt	nt
O=C(CSc1ccc2nc(-c3ccccc3)cn2n1)Nc1ccccc1	nt	i	i	i	i
CC1CC(N(C(=O)c2ccco2)c2ccccc2)c2ccccc2N1C(=O)c1ccco1 (centres undefined)	i	i	i	i	i
O=C(O)c1cccc(Nc2ccc([N+](=O)[O-])c3nonc23)c1	-57	i	i	i	i
O=C(COc1ccc2oc3c(c2c1)CCCC3)Nc1ccc(Br)cc1	nt	i	i	i	i
CCC(Oc1ccccc1)C(=O)OCC(=O)N(CC)c1c(N)n(Cc2ccccc2)c(=O)[nH]c1=O (centres undefined)	i	i	i	i	i
O=P(Cc1nnco1)(c1ccccc1)c1ccccc1	-63	i	i	i	i
Cc1ccc(-c2cc(C(=O)N3CCCCC3)c3ccccc3n2)cc1C	i	i	i	i	35
O=C(CS(=O)(=O)c1cccc2nsnc12)Nc1ccc(F)cc1F	nt	i	i	i	i
CCOC(=O)c1ccccc1NC(=O)CSc1nnc(Cc2cccn2C)n1-c1ccc(C)cc1	i	i	39	i	i
SMILES	DRD3 antagonist	D1 antagonist	DRD3 agonist	D1 potentiator	D1 ag
COc1cccc(CNC(=O)CCC2CCCN(C(=O)c3ccc(C)nc3)C2)c1 (centres undefined)	i	i	i	i	i
Cc1ccccc1C(=O)NC1CC2CCCC(C1)N2CC(C)C (centres undefined)	i	nt	i	nt	nt
O=C(Nc1nnc(-c2ccco2)o1)c1ccc([N+](=O)[O-])s1	i	i	i	i	i
CCN(CC(=O)NCc1ccc(Cl)cc1)C(=O)c1cc(OC)cc(OC)c1	i	i	i	i	i
O=Cc1cn(CC(=O)N2CCCc3ccccc32)c2ccccc12	-56.5	i	i	i	i
COc1cccc(N2CCN(C(=O)C3CCC(=O)N(C4CCCCCC4)C3)CC2)c1 (centres undefined)	i	i	i	i	i
O=C1N[C@H](Cc2ccccc2)COC(=O)[C@@H](Cc2ccc(F)cc2)CC/C=C/C[C@H]1CC(=O)N(CCO)Cc1ccccc1	i	nt	i	nt	nt
COCCCn1c(SCc2ccccc2)nc2cc(OC)c(OC)cc2c1=N	i	nt	31	nt	nt
CCCCOc1ccc(CSc2nc(C)[nH]c2[N+](=O)[O-])cc1[N+](=O)[O-]	i	-31	i	i	i
